Results published in PubChem BioAssay AID652054 (National Center for Advancing Translational Sciences (NCATS), 2013).
“And” between values parts separate entries of the source, which are not always exact repeats. Equal entries are not always repeated. Screen size: about 360,000 compounds; about 9,100 (2.5%) were called active. Roughly 4% stayed inconclusive and do not appear here. Rule as the data show it: active = max response below about -50%; inconclusive = no clear call, values can overlap the other calls; inactive = above that. Only a selection was taken, and actives are over-represented in it overall.

What follows are molecules tested against D(3) dopamine receptor (Homo sapiens) (UniProt P35462) (assay: qHTS of D3 Dopamine Receptor Antagonist: qHTS). Conditions: D3R cells, DiscoveRx beta-arrestin luminescence, antagonist mode; stronger effect = lower value.
D(3) dopamine receptor (Homo sapiens), sequence (P35462 whole entry, looked up): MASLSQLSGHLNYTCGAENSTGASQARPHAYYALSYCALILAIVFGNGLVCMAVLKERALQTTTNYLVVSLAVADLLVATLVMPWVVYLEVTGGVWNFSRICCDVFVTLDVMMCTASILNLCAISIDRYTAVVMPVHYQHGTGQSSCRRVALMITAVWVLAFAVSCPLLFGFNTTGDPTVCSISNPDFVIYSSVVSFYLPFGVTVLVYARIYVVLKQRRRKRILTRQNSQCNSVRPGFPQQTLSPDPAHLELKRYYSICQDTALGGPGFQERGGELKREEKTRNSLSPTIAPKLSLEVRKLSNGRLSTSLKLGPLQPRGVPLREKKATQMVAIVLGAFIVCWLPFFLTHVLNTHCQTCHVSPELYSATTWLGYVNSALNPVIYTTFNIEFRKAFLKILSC
How it was run: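 Cells expressing the human receptor were seeded at 1500 cells/well, incubated overnight at 37 degrees C in 5% CO2, then exposed to library compounds with dopamine controls for 90 minutes at 37 degrees C before luminescent detection.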
% is scaled to controls: 0 for no effect and ±100 for the full control effect.

Max response, negative = inhibition, inactive:
O=C(CSc1nc2cccc(F)c2c(=O)n1-c1ccccc1)Nc1ccc2c(c1)CCC2 -3.93%, NC(=S)NN=Cc1ccc(OC(=O)COc2cc(Cl)c(Cl)cc2Cl)cn1 0.559%, O=S1(=O)CC(N2CCN(CCO)CC2)CN1Cc1cn(Cc2cccc(Cl)c2)nn1 (stereo not given) -8.85%, COc1ccc(NC(=O)C2Cc3c(-c4cccc(NC(C)=O)c4)ccnc3O2)cc1OC (stereo not given) 0%, CS(=O)(=O)c1cccc(-c2ccc3nncn3c2)c1 -15.7%, CC(CNc1ccc([N+](=O)[O-])cc1)NC(=O)c1ccccc1Br (stereo not given) 3.2%, COC(=O)c1ccc(-n2cnc3ccccc32)nc1 3.06%, COc1ccc(C(CC(=O)N2CCN(c3ccccc3)CC2)c2c(O)cc(OC)cc2OC)cc1 (stereo not given) 8.17%, COc1cccc(-c2cnc(C(O)c3ccccc3OC)[nH]2)c1 (stereo not given) 0%, CCC(=O)Nc1sc(C(=O)Nc2ccccc2)c(C)c1C(=O)OC 31.4%, N#CCCN(C(=S)Nc1ccc(Cl)c(Cl)c1)C1CCCCC1 2.54%, O=C(Nc1ccccc1)Oc1cccc2cccnc12 -27.7%, C[C@H](O)[C@@H]1C(=O)N2CCc3c([nH]c4ccccc34)[C@@H]2C[C@@H]1N(C)C(=O)Nc1ccc(F)cc1 -19.9%, CCc1nc2ccc(C(=O)NCc3ccc(OC)cc3)cn2c1N(CC)Cc1cccc(Br)c1 0%, Cc1cccc(N(CC(=O)N2CCCC2)S(C)(=O)=O)c1C -2.72%, O=C(COC(=O)CCc1c[nH]c2ccccc12)Nc1cccc(Cl)c1 -6.82%, CN(C(=O)CN1CCN(c2cc(-c3ccc(OCc4ccccc4)cc3)ncn2)CC1)c1ccccc1 49%, Cc1ccc(/C=N/NC(=O)C2=NNC(c3ccccc3)(c3ccccc3)C2)c(O)c1 15.1%, CCc1nc2c(OCc3ccc(C(=O)OC)cc3)cccn2c1N(C)C(=O)C(C)C -12.4%, CC(=O)Nc1cc(-c2ccc(N3CCN(C)CC3)cc2)cn2c(-c3cccc(C(=O)N(C)C)c3)cnc12 9.1%, Cc1nnc(NC(=O)c2ccc3nccnc3c2)s1 -10.2%, C[C@H](NC(=O)[C@@H]1CCCN1C(=O)[C@@H]1CCCN1C(=O)c1ccccc1)c1ccccc1 -14.2%, CC(=O)Nc1ccc(C=Cc2ccc([N+](=O)[O-])cc2)cc1 -0.898%, O=C(CSc1ccc(-c2ccccc2)nn1)NCC1CCCO1 (stereo not given) -1.73%, CCC(C(=O)NC1CCCC1)N(C(=O)Cn1nnc(-c2ccc(C)o2)n1)c1ccc(OC)c(OC)c1 (stereo not given) 8.45%, Cc1ccc([C@@H]2CC(=O)[C@@H]3CN(S(=O)(=O)c4ccc(C)cc4)[C@H](c4ccccc4F)C[C@@H]3N2S(=O)(=O)c2ccc(Cl)cc2)cc1 4.51%, C[C@H]1Cn2cnc(C(=O)N[C@@H](Cc3c[nH]c4ccccc34)C(=O)OC(C)(C)C)c2C(=O)N1 5.11%, O=C(OCc1cn([C@H]2C[C@H](c3ccccc3)N(C(=O)c3cccs3)C[C@@H]2O)nn1)c1ccccc1 -25.2%, CC(C)C[C@H]1CN([C@@H](Cc2ccccc2)CN2CCC[C@@H]2CN2C(=O)C(=O)NC[C@@H]2Cc2ccc(O)cc2)C(=O)C(=O)N1CCc1ccccc1 7.71%, COC(=O)C1(C(=O)OC)C/C=C\CN(S(=O)(=O)c2ccccc2[N+](=O)[O-])CCC1 25.7%, COc1ccc(NC(=O)C(c2ccncc2)n2c(=O)c(-c3cc4ccccc4[nH]3)nc3ccccc32)cc1 (stereo not given) 12.2%, O=C(c1ccc(Br)o1)N1CCN(CCOc2ccccc2)CC1 27.8%, CC(C)c1csc(CN2CCC(CO)(Cc3ccccc3)CC2)n1 -22%, CC(C)CN1CCC1(C)C(=O)Nc1ccc(OC(F)F)cc1 (stereo not given) 12.7%, COc1ccc(NC(=O)CCCC2CCCCC2)c(OC)c1 11.6%, COc1cccc(NC(=O)Nc2ccc(F)cc2)c1 3.65%, CCN(CC)C(=O)C1=C(C)N(Cc2ccc(OC)cc2)C(=O)C(CC(=O)NCCCCc2ccccc2)C1 (stereo not given) 17.3%, CC(=O)Nc1cccc(Nc2ccc(C#N)cc2)c1 1.07%, O=C(Nc1ccc(C(=O)O)cc1)/C(=C/c1ccc([N+](=O)[O-])cc1)NC(=O)c1ccccc1 -12.4%, CCOC(=O)[C@]12CCC=C1N(Cc1ccccc1)C(=O)[C@H](CC(=O)N1CCCC1)C2 -17.7%, CN(CC(=O)NC(=O)Nc1ccccc1F)Cc1ccccc1 -19.2%, CN1CCN(c2ccc3c(c2)OC[C@H](Cc2ccccc2)NS3(=O)=O)CC1 -23%, COc1cccc(C2=CC(=O)C[C@H](c3ccc(F)cc3)C2)c1OC -8.44%, COc1ccc([C@H]2N[C@]3(CCCN(Cc4ccco4)C3=O)[C@H]3C(=O)N(C)C(=O)[C@@H]23)cc1 -22%, O=C(C[C@H]1CC[C@@H](NC(=O)c2ccncc2)[C@@H](CO)O1)NCC1CC1 12.2%, COc1ccc(CNC(=O)c2c(C)cc(=O)oc2C)cc1OC 2.8%, CCNC(=S)NNC(=O)C1CCN(Cc2ccccc2)CC1 -27.2%, Cc1cccc(NC(=O)/C=C/c2ccc3c(c2)OCO3)n1 -14.5%, Cc1ccc(-c2ccc(CN3C(C(C)C)C(=O)N(Cc4cn(CCC5OCCO5)nn4)CCS3(=O)=O)cc2)cc1 (stereo not given) 5.58%, c1cc(-c2ccc3[nH]ccc3c2)n2ccnc2c1 0%, Cc1c(NC(=O)c2cc(-c3ccc(Br)cc3)on2)c(=O)n(-c2ccccc2)n1C -15%, CC(=O)C1=CCC(c2ccccc2)N(S(=O)(=O)c2ccc(C)cc2)C1 (stereo not given) 0%, OC(COc1ccc2c(c1)CCC2)CN1CCN(c2cccc(Cl)c2)CC1 (stereo not given) 0%, Cc1cc(Br)ccc1NC(=O)CCCOc1cc(=O)n(C)c2ccccc12 -20.6%, O=C(Nc1ccc(F)cc1)Nc1nnc([C@H]2C[C@H](O)[C@@H](CO)O2)s1 16.1%, COc1cccc(CC2(CO)CCN(Cc3cnc(-c4cccc(C)c4)nc3)CC2)c1 33.5%, CCC(C)(C)n1nnnc1C(c1cccs1)N1CCN(c2nc3ccccc3s2)CC1 (stereo not given) -16.1%, CC1(C(=O)NS(=O)(=O)c2ccccc2)CCN1C(=O)c1ccccc1 (stereo not given) 10.2%, O=C(Cc1ccccc1)N/N=C/c1ccc(Cl)cc1Cl -15.7%, Cc1ccnc(SC2CC(=O)N(c3ccccc3)C2=O)n1 (stereo not given) -15.3%, O=C(CN1CCN(C(=O)c2ccco2)CC1)Nc1ccc2c(c1)OCO2 -5.37%, CC(=O)Nc1cccc(-c2ccnc3c2CC(C)(C(=O)NCc2ccco2)O3)c1 (stereo not given) -21.1%, CCc1ccccc1NC(=O)CSc1nnc([C@@H](NC(=O)OC(C)(C)C)C(C)CC)o1 (stereo not given in full) -1.74%, O=C(c1ccc(C(F)(F)F)cc1)N1CCC(=O)N([C@H](COCc2ccccc2)Cc2ccccc2)CC1 -26.4%, CC(C)Nc1ncnc2c1ncn2[C@H]1CN(Cc2ccncc2)C[C@@H](CO)O1 4.5%, O=S1(=O)CC(N2CCC(Cc3ccccc3)CC2)CN1Cc1ccccc1 (stereo not given) -2.05%, CN(Cc1ccccc1F)C(=O)C(Cc1ccccc1)NC(=O)c1ccccc1 (stereo not given) 41.6%, CC1CCN(CC(O)COc2ccc(C(=O)c3ccccc3)cc2)CC1 (stereo not given) 0%, Cc1cc(Cl)ccc1C(=O)C1CCCN(C(=O)c2ccc3c(c2)OCO3)C1 (stereo not given) -7.01%

Max response, negative = inhibition, active:
O=C1C(Cl)=C(Oc2ccccc2)C(=O)c2ccccc21 -90.6%, O=C(CCN1CCc2ccccc2C(O)(c2ccccc2)C1)c1ccc2c(c1)OCCO2 (stereo not given) -73.7%, CCOC(=O)c1cc2cc(OC)ccc2n1C1CCN(C)CC1 -92.9%, O=C(O)c1ccc(NS(=O)(=O)c2cccc3nsnc23)cc1 -88.2%, COc1ccc2c(c1OC)C(=O)OC2Nc1nc(-c2ccccc2)cs1 (stereo not given) -73.2%, c1ccc(-c2cnc(CN3CCN(c4ccccc4)CC3)o2)cc1 -58.1%, COc1ccc(S(=O)(=O)N/N=C\c2ccc(OC)c(COc3ccc(C)cc3[N+](=O)[O-])c2)cc1 -59.9%, O=C1Nc2ccc([N+](=O)[O-])cc2C1=Nc1cccc(CO)c1 -77.4%, Cc1ccc(OCC(O)CN2CCN(CC(O)COc3ccc(C)cc3Cl)CC2)c(Cl)c1 (stereo not given) -59.6%, Cc1ccccc1CN1CCN(C(=O)c2cccc(F)c2)CC1 -63.6%, COc1cc(NC(=O)COc2ccccc2Cl)ccc1NC(=O)C(C)C -74%, COC(=O)[C@H]1[C@H]2C[C@H]3c4[nH]c5ccccc5c4CCN3C[C@@H]2CC[C@@H]1O -113% and -60.5%, Cc1ccc(S(=O)(=O)N(CCCN(C)C)Cc2ccc3c(c2)OCO3)cc1 -51.8%, O=[N+]([O-])c1ccccc1/C=C/CN1CCCC(CO)C1 (stereo not given) -76%, Cc1cc(C=O)c(C)n1-c1ccc(NC2CCCCC2)c([N+](=O)[O-])c1 -55.1%, CSc1nnc(NC(=O)c2nc(S(=O)(=O)Cc3ccc(C)cc3)ncc2Cl)s1 -83.3%
